Experimental data from PubChem BioAssay (NCI).
About 83,000 compounds went through this panel and 20% of them were active in at least one assay; those are over-represented in the sample as a whole.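 Single-dose data. Exposure time 48 hours. Values below 10 considered active.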 Values without a mark were called inactive. Activity calls are given as the source filed them.

Tested on: MDA-MB-468 breast
Test: NCI-60 one-dose screen, 48 h (100 = growth as untreated, 0 = no growth, -100 = all killed)
Details: 10 µM unless noted

SMILES | growth
C/C(=N\O)C(=O)NCCCCCC(=O)Nc1ccccc1 | 114%
CC1(O)CCCCCC1 | 100%
Cc1cc(N2CCN(c3ccnc4cc(Cl)ccc34)CC2)nc(N2CCOCC2)n1 | 68.7%
COc1ccc2[nH]cc(/C=C3/C(=O)Nc4ccc(Cl)cc43)c2c1 | -10.9% (active)
Nc1nc(-c2cccc(Br)c2)cc(-c2cc3ccccc3oc2=O)n1 | 91.8%
COc1ccc(/C=C/c2cc(N3CCOCC3)c3cc(F)c(F)cc3n2)cc1OC | 14.5%
O=C(NCCCNc1nccc(-n2ccc3cccnc32)n1)c1c(F)cccc1F | 101%
C/C(O)=C(\C=N\C(N)=S)C(=O)Nc1ccccc1 | 92.8%
ClC1=C(Cl)C(Cl)=C(Cl)C1=Cc1ccccc1 | -80.7% (active)
CC1(C)OC(=O)C(c2ccsc2)C(=O)O1 | 114%
COc1cccc(CNc2ccc3ncnc(Nc4ccc(F)c(Cl)c4)c3c2)c1 | -19.6% (active)
COC(=O)c1c2c(c(C)[n+]([O-])c1C)C(=O)C=C(NCc1ccc(Cl)cc1)C2=O | -67% (active)
O=C1c2cccc(NCCN=Cc3cc(O)ccc3O)c2C(=O)c2c(NCCN=Cc3cc(O)ccc3O)cccc21 | -85.8% (active)
COC(=O)[C@]12CC[C@@H](C)[C@H](C)[C@@H]1C1=CC[C@@H]3[C@@]4(C)C(C=O)=C[C@@](C)(COC(C)=O)C4=CC[C@@]3(C)[C@]1(C)CC2 | -3.02% (active)
C/C(=N\NC(=O)CSc1nc2ccccc2c(=O)n1CCc1ccc(S(N)(=O)=O)cc1)c1ccc(Br)cc1 | 84.1%
Cc1cccc(NC(c2cc3cccc4ccc5cccc2c5c43)c2nnnn2C(C)(C)C)c1C (stereo not given) | -10.3% (active)
COc1ccc(/C(=N\N)C(=O)c2ccccc2)cc1 (tested in a mixture with another compound) | 89%
CN(/C(N)=N/N=C/c1c2ccccc2cc2ccccc12)C1CCCCC1 | 4.88% (active)
N#Cc1cnc2cc(OC[C@@H](O)CO)c(NC(=O)C3CCCC3)cc2c1Nc1ccc(OCc2cccc(F)c2)c(Cl)c1 | -20.9% (active)
CC(=O)Oc1ccc(Nc2c3ccccc3nc3ccccc23)cc1 | -25.6% (active)

SMILES | growth
COc1cc2nc(-c3ccc(Cl)cc3)cc(OCCCN3CCOCC3)c2cc1OC | 59.9%
NC(=O)c1n[nH]n2c1nc(=O)c1c3c(sc12)CCCC3 | 120%
COc1cc(OC)c2sc(-c3ccc(-n4cncc4-c4ccc(N)cc4)cc3)nc2c1 | 67.3%
COc1ccc([C@H]2[C@H](C(=O)Nc3cccnc3)c3ccccc3C(=O)N2c2ccccc2)cc1 | 97.7%
O=S(=O)(NC1c2ccccc2Oc2ccccc21)c1ccccc1 | 87.6%
Oc1ccc(Cl)cc1-c1cc(-c2ccccc2Cl)[nH]n1 | 3.92% (active)
Oc1ccc(CCl)c2cccnc12 | 86.2%
Nc1ccc(N)c([N+](=O)[O-])c1 | 88%
C=CN(C)S(C)(=O)=O | -3.6% (active)
CC1(c2ccc(Cl)cc2)OC(=O)CC(=O)O1 | 109%
CCOc1ccc([C@@H]2[C@@H](Oc3ccccc3)C(=O)N2c2cc(OC)c(OC)c(OC)c2)cc1 | 29.4%
c1ccc(-c2ccc(-c3nc4ccccc4[nH]3)cc2)cc1 | 87%
COc1cc(NC(N)=NCCC(C)(C)Oc2ccc(C(F)(F)F)cc2)ncc1C#N | -84.4% (active)
COc1ccc2nc3cc(Cl)ccc3c(Nc3ccc(O)c(CN4CCCC4)c3)c2c1 | -35.9% (active)
CCN(CC)CCOc1ccc2ccc(=O)oc2c1 | 86%
CCOC(=N)c1ccc(C(=N)OCC)cc1 | 106%
CCN1CCN(CC(=O)Nc2nc3ccc(NCc4ccc(Cl)cc4)cc3s2)CC1 | 47.8%
O=c1c2ccccc2n(CC(O)CN2CCCC2)c2c(Br)cccc12 (stereo not given) | 97.1%
c1ccc(-c2[nH]c3ccccc3c2-c2ccccc2)cc1 | 84.1%
CCN1CCN(CC(=O)Nc2nc3ccc(NCc4ccc(C)cc4)cc3s2)CC1 | 68.2%
